The text below walks through data of PubChem BioAssay AID651597 (National Center for Advancing Translational Sciences (NCATS), 2012).

About 390 (35%) of roughly 1,100 compounds were called active. Roughly 30% stayed inconclusive and do not appear here. This is one part of the list. Values without a mark were called inactive. Calls follow the shape of the dose curve; as a rule, active = well fitted inhibition curve with a large enough effect; inconclusive = small, poorly fitted or top-dose-only effect; inactive = flat fitted curve, though single readings scatter.
% is scaled to controls: 0 for no effect and ±100 for the full control effect; potency is read from the fitted curve at half-maximal effect.

The test addresses Luciferin 4-monooxygenase (Photinus pyralis) (UniProt P08659). Kind of test: qHTS of Nrf2 Activators: Hit Validation in Secondary FLuc Assay. Also: nearly all actives have a fitted effect of over 65% in size. The note with it: firefly luciferase inhibition counter-screen, luminescence; series mostly up to 57.5 µM; activity, negative = inhibition: at the top concentration. A digest of the protocol:
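Purified firefly luciferase is tested for inhibition by compounds in the presence of its substrates, ATP and D-luciferin, each at Km. Inhibition marks likely false positives arising from reporter-enzyme stabilization.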
A general note: qHTS replaces the single test concentration by a dilution series.
In the case of `COc1ccc(S(=O)(=O)N2CCN(C(=O)c3ccc([N+](=O)[O-])o3)CC2)cc1`, the “activity, negative = inhibition” value is 8.39%.

Take `O=C(Nc1nnc(-c2ccccc2F)s1)C1CCCO1` (stereo unspecified): the Potency is 10.7 µM (active).

Consider `Cc1cccc(NC(=S)NC(=O)c2cccs2)n1`, for which the Potency was 12 µM (active).

With `Cc1ccc(-n2nc3c([n+]2[O-])CCc2c-3no[n+]2[O-])cc1`, the “activity, negative = inhibition” value was -5.82%.

In the case of `Fc1cccc(Nc2cc(-n3cccn3)ncn2)c1`, the Potency was 10.7 µM (active).

For the molecule `Cc1ccc(Sc2cnn(-c3ccccc3)c(=O)c2Cl)cc1`, the “activity, negative = inhibition” value was 0.573%.

As for `Nc1nccc(/C=C/c2c(F)cccc2Cl)n1`, the Potency was 9.53 µM (active).

Regarding `CCOC(=O)c1ccsc1NC(=O)CCS(=O)(=O)c1ccccc1`, the “activity, negative = inhibition” value was 2.57%.

With `O=C1C2C(C(=O)N1/N=C/c1ccc([N+](=O)[O-])o1)C1C=CC2C12CC2` (stereo unspecified), the “activity, negative = inhibition” value is -17.2%.

Take `Cc1ccc2cccc(NC(=S)NC(=O)c3ccccc3)c2n1`: the Potency was 6.01 µM (active).

Consider `O=C(C=Cc1ccccc1Cl)c1ccccc1`, for which the Potency was 0.953 µM (active).

On to `COCCn1c(C(F)(F)F)ccc(NC(=O)c2ccccc2)c1=O`, for which the Potency is 4.78 µM (active).

`CC1=NC(=O)C(N=Nc2cccc(O)c2)N1c1ccccc1` (stereo unspecified): the Potency was 3.79 µM (active).

As to `Cc1cc(C)n(-c2nc3ccccc3c(=O)n2OCc2ccc(F)cc2)n1`, the “activity, negative = inhibition” value is -3.71%.

As for `C/C(=N\NC(=O)COc1ccccc1[N+](=O)[O-])c1cccs1`, the Potency was 9.53 µM (active).

For the molecule `O=C(O)c1ccc2c(=O)n3c(nc2c1)/C(=C/c1cccc(Cl)c1Cl)CC3`, the “activity, negative = inhibition” value was -29.6%.

Turning to `COc1ccc(OC)c(/C=C(\C#N)c2nc(-c3ccc(F)cc3)cs2)c1`, the “activity, negative = inhibition” value is -25.1%.

As for `O=C(CCCc1ccccc1)Nc1cccc([N+](=O)[O-])c1`, the Potency was 7.57 µM (active).

As to `Cc1ccc2oc(-c3cccc(NC(=O)c4ccc(Br)o4)c3)nc2c1`, the Potency is 8.49 µM (active).

Regarding `NC(=O)c1cc2c3ccccc3ccn2c1-c1ccccc1`, the Potency was 13.5 µM (active).

In the case of `O=C(Oc1cccc(-c2cnc3ccccc3n2)c1)c1ccco1`, the Potency was 10.7 µM (active).

Turning to `O=C(Nc1nc2ccc(F)cc2s1)c1ccc([N+](=O)[O-])o1`, the Potency is 2.13 µM (active).

`COc1ccc(Sc2cnn(-c3ccccc3)c(=O)c2Cl)cc1`: the “activity, negative = inhibition” value is -21%.

In the case of `CCn1c(=O)oc2cc(NC(=O)CCl)ccc21`, the “activity, negative = inhibition” value was 1.74%.

On to `O=C1/C(=C/c2ccccc2O)SC(=S)N1Cc1cccnc1`, for which the Potency is 16.9 µM (active).

Take `Clc1ccc(Br)cc1-c1nc(-c2ccncc2)no1`: the Potency is 8.49 µM (active).

Turning to `CC(=O)Nc1ccc(S(=O)(=O)c2ccnc3cc(Cl)ccc23)cc1`, the “activity, negative = inhibition” value is -10.5%.

Regarding `Cc1cc(Br)cn2c(Cc3ccccc3)c(-c3ccco3)nc12`, the Potency is 9.53 µM (active).

Consider `Cc1ccc(O)c(NC(=O)c2cc([N+](=O)[O-])ccc2Cl)c1`, for which the “activity, negative = inhibition” value was -21.1%.

`CC(=O)Nc1ccc2nc(NC(=O)c3ccco3)sc2c1`: the Potency was 2.39 µM (active).

For `CCN1CCN(c2sc(S(C)(=O)=O)nc2S(=O)(=O)c2ccc(Cl)cc2)CC1`, the “activity, negative = inhibition” value is 3.21%.

Take `Cc1ccc(S(=O)(=O)c2nc(S(C)(=O)=O)sc2N2CCOCC2)cc1`: the “activity, negative = inhibition” value was 7.7%.

For `Nc1c(C(=O)Nc2ccccc2Br)sc2nc(-c3cccs3)ccc12`, the Potency is 8.49 µM (active).

`COC(=O)c1ccccc1NC(=O)COCc1cc(-c2cccs2)on1`: the “activity, negative = inhibition” value is -17.5%.

As to `COC1=C(C)C(O)=C(C(=O)/C=C/c2ccccc2)C(=O)C1(C)C`, the “activity, negative = inhibition” value is -7.39%.

Consider `Oc1ccc(Cl)cc1/C=C/c1ccc2cccc(O)c2n1`, for which the Potency was 9.53 µM (active).

In the case of `Oc1ccc2ccccc2c1N=Nc1ccccn1`, the Potency was 10.7 µM (active).

For the molecule `O=C(/C=C/c1ccccc1Cl)Nn1cnc2ccccc2c1=O`, the “activity, negative = inhibition” value is -25.3%.

Take `C#CCSc1nc(-c2cccs2)ccc1C#N`: the “activity, negative = inhibition” value was -22.8%.

For `Oc1ccc(Br)cc1-c1cc(-c2ccco2)[nH]n1`, the Potency was 16.9 µM (active).

`O=C(Nc1ccc(F)cc1)c1cc2ccccc2o1`: the Potency was 0.953 µM (active).

On to `O=C(Nc1nnc(-c2cccs2)s1)c1cccc(F)c1`, for which the Potency was 2.39 µM (active).

Regarding `Cc1ccc(Cc2c(-c3ccco3)nc3c4ccccc4ccn23)cc1`, the Potency was 0.239 µM (active).

With `COC(=O)c1sccc1NC(=O)c1cccc(Cl)c1`, the “activity, negative = inhibition” value was -4.91%.

For the molecule `Cc1ccc2nc(N(CCN(C)C)C(=O)/C=C/c3cccs3)sc2c1`, the “activity, negative = inhibition” value is -22.7%.

As to `O=C(Nc1ccc(F)cc1)c1sccc1SCc1cccc(C(F)(F)F)c1`, the “activity, negative = inhibition” value was -4.78%.

For `COc1cc(OC)cc(C(=O)O/N=C(\N)c2cccc(C)c2)c1`, the Potency is 9.53 µM (active).

Turning to `Oc1ccccc1-n1nc2ccc3nonc3c2n1`, the “activity, negative = inhibition” value was -0.935%.

With `CNc1ccc(Br)cc(C(=O)/C=C/c2cccc(Cl)c2Cl)c1=O`, the Potency is 4.78 µM (active).

Regarding `COc1ccc(OC)c2sc(NC(=O)CCS(=O)(=O)c3ccccc3)nc12`, the “activity, negative = inhibition” value is -25.5%.

On to `Cn1c(=O)c(C(=O)NNC(=O)c2ccccc2F)c(O)c2ccccc21`, for which the “activity, negative = inhibition” value is -25.6%.

`Oc1ccccc1C=NN=C1c2ccccc2-c2ccccc21`: the Potency was 4.26 µM (active).

For the molecule `O=c1oc(CCCO)cc2ccc(C#Cc3ccsc3)cc12`, the Potency was 2.39 µM (active).

`O=C(/C=C/c1ccc2c(c1)OCO2)c1ccc(O)cc1O`: the Potency was 1.9 µM (active).

For `NC(=O)c1nc(Nc2ccccc2)sc1NC(=O)c1ccccc1Br`, the “activity, negative = inhibition” value is -28.1%.

On to `COC(=O)c1cc2nc(-c3ccccc3)cc(C(F)(F)F)n2n1`, for which the “activity, negative = inhibition” value is 0.282%.

With `CCOc1cc2c(c3c1C(c1ccccc1)N(S(=O)(=O)c1ccc(C)cc1)C3)C(=O)C=CC2=O` (stereo unspecified), the Potency was 0.601 µM (active).

Take `Cn1c(=O)n(CCc2ccccc2)c(=O)c2c1nc1n2CCN1Cc1ccco1`: the “activity, negative = inhibition” value is -19.5%.

With `O=C(Nc1ccccc1C(=O)N/N=C/c1ccco1)c1ccccc1`, the Potency was 7.57 µM (active).

For `OCC1OC(n2cnc3c(NCc4ccccc4O)ncnc32)C(O)C1O` (stereo unspecified), the “activity, negative = inhibition” value was -0.396%.

Regarding `NC(=O)N/N=C/c1ccccc1OC(=O)c1ccccc1Br`, the Potency is 10.7 µM (active).

With `C/C(=N\Nc1ccccn1)c1ccc(Br)s1`, the Potency was 12 µM (active).

Turning to `CC1CCCCC1NC(=O)COC(=O)c1c2c(nc3ccccc13)/C(=C/c1ccco1)CC2` (stereo unspecified), the Potency was 4.78 µM (active).

As to `O=C(Nc1cc(-c2nc3cc(Cl)ccc3o2)ccc1Cl)c1ccco1`, the Potency is 6.01 µM (active).

Turning to `Fc1ccc2cc(-c3ccsc3)ncc2c1`, the Potency is 1.69 µM (active).

In the case of `O=c1cc(-c2ccccc2)oc2ccc(Cl)cc12`, the Potency was 0.849 µM (active).

In the case of `O=[N+]([O-])c1ccccc1/C=N/Nc1nccnc1Cl`, the Potency is 13.5 µM (active).

`COc1cccc(-c2nc3n(n2)CCc2ccccc2-3)c1`: the Potency is 0.953 µM (active).

For `Cc1c(CN(C)C)c2c(n1C)C(=O)c1ccc(Br)cc1-2`, the “activity, negative = inhibition” value is 7.53%.

Turning to `O=C1C(=Cc2ccccc2Cl)CCc2ccccc21`, the Potency is 0.169 µM (active).

For `CC1CCN(CC2C(=O)O[C@@H]3C[C@@]4(C)CCC[C@H](C)C4=C[C@H]23)CC(C)(C)C1` (stereo partly specified), the “activity, negative = inhibition” value was -1.7%.

For the molecule `O=C(Nc1ccc(Br)c(C(F)(F)F)c1)c1ccccc1`, the Potency is 9.53 µM (active).

With `O=C(N/N=C/C=C/c1ccco1)c1cccc([N+](=O)[O-])c1`, the “activity, negative = inhibition” value was -19.3%.

Regarding `CCc1nc(N)c(C#N)c(-c2ccco2)c1C`, the “activity, negative = inhibition” value was -17.2%.

Turning to `Cc1ccc(S(=O)(=O)c2nc(S(C)(=O)=O)sc2N2CC(C)OC(C)C2)cc1` (stereo unspecified), the “activity, negative = inhibition” value is 8.48%.

As to `Cc1cc(NC(=S)NC(=O)c2ccco2)c2ccccc2n1`, the “activity, negative = inhibition” value is -24.9%.

As for `O=c1nc2c(-c3ccccc3F)n[nH]n2c2ccccc12`, the Potency is 7.57 µM (active).

Consider `O=C1NC(=Nc2ccccc2)S/C1=C\c1ccccc1`, for which the Potency was 7.57 µM (active).

For `COc1ccc(Cl)cc1NC(=O)c1cc(-c2ccco2)on1`, the “activity, negative = inhibition” value was -4.62%.

Take `Brc1cc2c(cc1/C=N/Nc1nc3ccccc3s1)OCO2`: the Potency is 2.69 µM (active).

With `CN1C2CCC1/C(=C\c1ccc(F)cc1)C(=O)/C2=C/c1ccc(F)cc1`, the “activity, negative = inhibition” value was 2.61%.

With `O=C1Nc2cccnc2N(C(=O)CCl)c2ccccc21`, the “activity, negative = inhibition” value was -2.21%.

For `O=C(N/N=C\C=C\c1ccco1)c1cc(-c2ccc3ccccc3c2)n[nH]1`, the Potency was 5.36 µM (active).

For the molecule `COc1ccccc1NC(=O)/C=C\c1ccco1`, the Potency was 10.7 µM (active).

`Cc1ccc(S(=O)(=O)c2cc3ccccc3oc2=O)cc1`: the “activity, negative = inhibition” value was -1.58%.

Regarding `O=C(CSc1nnc(-c2ccco2)c(-c2ccco2)n1)c1ccccc1`, the Potency is 2.69 µM (active).

As to `CN1CCCC1CCNc1ccc2c(=O)c3ccccc3oc2c1` (stereo unspecified), the Potency was 6.75 µM (active).

With `O=C1C=C(Nc2cccc(Cl)c2)CC(c2ccco2)C1` (stereo unspecified), the “activity, negative = inhibition” value was 1.07%.

With `Cc1cc(=O)n2nc(-c3ccccc3)sc2c1C#N`, the Potency was 23.9 µM (active).

Consider `O=C(/C=C/c1ccco1)NCC(=O)N/N=C/c1ccc(Cl)cc1`, for which the “activity, negative = inhibition” value is -29.4%.

Regarding `COc1cc(NC(=S)Nc2ccccn2)c(OC)cc1Cl`, the “activity, negative = inhibition” value is -25.7%.

In the case of `Cc1ccc(S(=O)(=O)c2nc(S(C)(=O)=O)sc2N2CCCCC2C)cc1` (stereo unspecified), the “activity, negative = inhibition” value was 3.09%.

In the case of `CC(C)=NNc1cnnc2ccc([N+](=O)[O-])cc12`, the Potency was 10.7 µM (active).

Regarding `Cc1ccc(NC(=O)c2ccc([N+](=O)[O-])s2)cc1S(=O)(=O)N1CCOCC1`, the “activity, negative = inhibition” value was -3.39%.

For the molecule `COc1ccc(O)c(-c2cc(-c3ccc(F)cc3)n[nH]2)c1`, the Potency was 4.78 µM (active).

With `O=C(c1ccc([N+](=O)[O-])o1)N1CCN(c2nc3c(Cl)cccc3s2)CC1`, the “activity, negative = inhibition” value is -26%.

With `O=C1C(=Cc2ccco2)CCCC1=Cc1ccco1`, the Potency is 2.69 µM (active).

As for `Cn1c(/C(C#N)=C(\O)c2cc(Cl)sc2Cl)nc2ccccc21`, the “activity, negative = inhibition” value was -24.2%.

For the molecule `CC(C)c1ccc(NC(=O)c2sccc2-n2cccc2)cc1`, the Potency was 10.7 µM (active).

Regarding `COc1cccc(C(=O)Oc2ccccc2/C=C\C(=O)c2cc3ccccc3o2)c1`, the Potency is 1.51 µM (active).

As for `CCOC(=O)c1cnc(-c2ccccc2)nc1-c1ccccc1`, the “activity, negative = inhibition” value is -24.4%.
